Sampled rows, rich in hits. Any-hit rate of the full collection: about 3.9%.
GDH-TPI counter – counter-screen for M. tuberculosis FBA inhibitors: GDH-TPI coupled enzymes. GDH-TPI coupled enzyme counterscreen, NADH absorbance. 1.2% of 360,000 active. inhibition, % at 4.8 µM. AID 588335; in the data active = inhibition above about 30%
SARS 3CLpro inh – SARS-CoV 3CLpro protease inhibition; recombinant SARS-CoV 3CLpro, quenched FRET peptide cleavage; 0.14% of 290,000 active; inhibition, % at 6 µM; in the data active = inhibition above about 12%
PrPC TRFRET – cell surface PrPC inhibition, primary TR-FRET screen; 0.43% of 370,000 active; inhibition, % at 13.8 µM; P04156; TR-FRET read-out; in the data active = inhibition above about 24%
Mtb FBA inh – Mtb fructose-bisphosphate aldolase inhibition; P9WQA3; purified M. tuberculosis FBA, fluorescence read-out; inhibition, % at 1 µM; 2.3% of 360,000 active; in the data active = inhibition above about 27%
Target sequence (P9WQA3 whole entry, looked up): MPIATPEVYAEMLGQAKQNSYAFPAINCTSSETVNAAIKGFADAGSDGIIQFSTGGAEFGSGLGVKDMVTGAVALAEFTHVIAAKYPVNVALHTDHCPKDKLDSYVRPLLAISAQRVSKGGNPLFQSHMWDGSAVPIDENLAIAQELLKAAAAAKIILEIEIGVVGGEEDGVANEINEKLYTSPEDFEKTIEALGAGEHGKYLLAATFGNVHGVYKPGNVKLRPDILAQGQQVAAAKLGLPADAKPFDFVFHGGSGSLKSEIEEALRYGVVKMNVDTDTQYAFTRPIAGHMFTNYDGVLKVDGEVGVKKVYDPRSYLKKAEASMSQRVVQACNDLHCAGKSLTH
Vc quorum ag – inducers of Vibrio cholerae quorum light production without autoinducers; activation, % at 18.7 µM; 0.16% of 350,000 active; AID 588436; V. cholerae BH1578 lux reporter, luminescence, 6 h; in the data active = activation mostly above about 9.7%, no sharp cut-off
Large screens that a line does not name were inactive.

Cc1cc(N(CCCl)CCCl)ccc1C=NNC(=O)Cc1cc(=O)oc2cc(O)ccc12	GDH-TPI counter 59.0, Mtb FBA inh 168.8 (no result: SARS 3CLpro inh)
CCOC(=O)c1nc(Nc2ccc(Nc3ccccc3)cc2)c2ccccc2n1	none (no result: Vc quorum ag)
CC[C@@H](CCCc1ccc(OC)cc1)CCC(=O)N(c1ccccc1)c1ccccc1	none (no result: GDH-TPI counter, SARS 3CLpro inh, Mtb FBA inh, Vc quorum ag)
CCN(CC)c1ccc(/C=N/NC(=O)CNC(=O)C2COc3ccccc3O2)c(O)c1 (stereo unspecified)	GDH-TPI counter 33.3
CCOC(=O)Cn1cc(CN2C(C(=O)OC)CN(C3CC3)CCS2(=O)=O)nn1 (stereo unspecified)	none (no result: GDH-TPI counter, SARS 3CLpro inh, Mtb FBA inh, Vc quorum ag)
Cc1ccc(-c2c(C#N)c(N)n(-c3ccc(Cl)cc3)c(=O)c2C#N)cc1	GDH-TPI counter 31.2 (no result: SARS 3CLpro inh)
COc1cc(NC(=S)Nc2ccccn2)cc(OC)c1	none
CCOC(=O)C1CSCCS(=O)(=O)N1Cc1ccc(F)cc1 (stereo unspecified)	none (no result: GDH-TPI counter, SARS 3CLpro inh, Mtb FBA inh, Vc quorum ag)
CC(C)Cn1c(N)c(C(=O)COC(=O)c2nccnc2N)c(=O)n(C)c1=O	Mtb FBA inh active (no result: SARS 3CLpro inh)
O=C(N/N=C/c1c[nH]c2ccccc12)c1cccc(O)c1	none
CNC(=O)c1c(NC(=O)c2ccc(S(=O)(=O)N3CCCCC3)cc2)sc2c1CCN(C(C)C)C2	none
Cc1nc2scc(C)n2c(=O)c1S(=O)(=O)NCCc1ccccc1	none
CCN1C[C@]2(COC)CC[C@H](O)[C@]34C1[C@](O)([C@@H](OC)[C@H]23)[C@@]1(O)C[C@H](OC)[C@H]2C[C@@H]4[C@@H]1[C@H]2OC	none (no result: SARS 3CLpro inh)
Cc1cc(C(=O)O)ccc1-c1ccc(CO)o1	Mtb FBA inh 161.0
CCc1ccc(N2CN=c3s/c(=C\c4ccccc4)c(=O)n3C2)cc1	GDH-TPI counter 35
COc1c(O)ccc(/C=N\NC(=O)c2ccc3c(c2)OCO3)c1[N+](=O)[O-]	GDH-TPI counter 33
O=C(Cc1nc2ccccc2[nH]1)c1ccc(Br)cc1	GDH-TPI counter 31.6
N#C/C(C(=O)N1CCCCC1)=C1\Nc2ccccc2S1	GDH-TPI counter 54
Oc1c(C(Nc2cccc(C(F)(F)F)c2)c2ccncc2)ccc2cccnc12 (stereo unspecified)	none
CCC1=[N+](CC(=O)c2ccc(C)cc2)CCn2cccc21	GDH-TPI counter 35
CC(=O)Nc1nc2n(n1)C(c1ccccc1)C=C(c1ccccc1)N2 (stereo unspecified)	Mtb FBA inh 49.7 (no result: PrPC TRFRET)
Cc1ccc2c(c1)c1ncnc(N3CCC4(CC3)OCCO4)c1n2C	none (no result: GDH-TPI counter, Mtb FBA inh, Vc quorum ag)
COc1ccc(/C=C(\C#N)C(=O)NCC2CCCO2)cc1OC (stereo unspecified)	none
CC(=O)N1c2ccc(Cl)cc2C2OCCC2C1c1ccco1 (stereo unspecified)	none
COc1ccc(/C=N/NC(=O)c2ccc(NC(=O)c3cccc([N+](=O)[O-])c3)cc2)c(C(=O)O)c1OC	GDH-TPI counter 30.8
Cc1ccc2nc(NCC(N)=O)nc(-c3ccccc3)c2c1	none (no result: GDH-TPI counter, Mtb FBA inh, Vc quorum ag)
C/C(=N\Nc1ccc2nncn2n1)c1cccs1	GDH-TPI counter 35
CCCCc1c(-c2ccccc2OC)ncn1Cc1c(Cl)cccc1Cl	none (no result: GDH-TPI counter, SARS 3CLpro inh, Mtb FBA inh, Vc quorum ag)
Cc1ccccc1NCC(=O)N/N=C/c1c(C)c(C(=O)c2ccc(Cl)cc2)n2ccccc12	GDH-TPI counter 32
Cc1nc(CC(=O)c2c(C)cc(O)cc2O)cs1	GDH-TPI counter 36.8
COc1ccc(/C=C(\NC(=O)c2ccc(OC)cc2)C(=O)Nc2ccccc2C(=O)O)cc1	GDH-TPI counter 30.9
Cn1nnnc1SCc1cn2cccnc2n1	Mtb FBA inh 122.2
CN1CCN(C(=O)c2ccc(-c3cnc4cccnn34)cc2)CC1	Mtb FBA inh active (no result: SARS 3CLpro inh)
Cc1nc2ccccc2c(N)c1C(=O)/C=C/c1ccccc1	GDH-TPI counter 37
O=S(=O)(c1ccc(-c2cn3ccccc3n2)cc1)N1CCOCC1	Mtb FBA inh active
CS(=O)(=O)c1ccc2nc(NC(=O)c3ccc(=O)[nH]c3)sc2c1	GDH-TPI counter 83
CCC1(CC)Cc2ccccc2-c2nc(CN3CCOCC3)[nH]c(=O)c21	none
Cc1ccc(N(CC(O)CN2CCOCC2)S(=O)(=O)c2ccc([N+](=O)[O-])cc2)cc1 (stereo unspecified)	none
Cc1cc(O)cc(O)c1C=NCc1ccco1	GDH-TPI counter 33.3
COc1ccc(/C=N/NC(=O)c2cccnc2)c2ccccc12	GDH-TPI counter 36
CC1(C)CC(=O)C2=C(C1)Nc1ccccc1NC2c1ccccn1 (stereo unspecified)	GDH-TPI counter 41.9
Cc1cccc(-c2nc(CS(=O)CC(=O)NC3CCCC3)c(C)o2)c1 (stereo unspecified)	none
CC(=O)c1ccc(-c2nc3ccccc3n2C)o1	Mtb FBA inh active

Assay outcomes: PubChem, several laboratories
